NALP3 yeast inh: NALP3 inflammasome inhibitors in reconstituted yeast, primary screen, luminescence, uHTS; Yeast reconstituted NLRP3/ASC/caspase-1, beta-gal luminescence, 24 h; inhibition, % at 10 µM; 330,000 compounds, 0.39% hits; AID 2825, 2010;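 active means inhibition of 50% or more; inactive means inhibition below 50%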;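 further: plate controls were induced DMSO wells for no effect and uninduced yeast grown without galactose for full effect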
PfHsp90 set2: growth inhibition of PfHsp90-expressing yeast, primary screen, antimalarial PfHsp90 inhibitor project, S. cerevisiae, BacTiter-Glo luminescence, single point, set 2; BacTiter-Glo ATP, 48 h; yeast lacking PDR1 and PDR3 efflux regulators; inhibition, % at 9.4 µM; 310,000 compounds, 0.32% hits;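 active means every replicate shows inhibition above about 80%, whatever the replicate mean, limit read from the data; inconclusive means mean inhibition reaches the set limit but some replicate falls short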;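 further: 0% = DMSO neutral controls and 100% = 20 µM radicicol positive controls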
tim23-1 inh: growth inhibitors of tim23-1 mutant yeast, primary screen, luminescence, uHTS | S. cerevisiae tim23-1 growth, BacTiter-Glo luminescence, 24 h | inhibition, % at 20 µM | 330,000 compounds, 1.3% hits;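 active means growth inhibition of the mutant yeast at or above 50%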;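 further: temperature-sensitive mutant grown at 25 °C; plate controls were DMSO-treated mutant yeast for no effect and medium wells lacking yeast for full effect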
tim10-1 inh: growth inhibitors of tim10-1 mutant yeast, primary screen, luminescence, uHTS; 330,000 compounds, 2.2% hits; inhibition, % at 20 µM; AID 463190, 2010; S. cerevisiae tim10-1 ts strain growth, BacTiter-Glo, 24 h;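 active means inhibition of at least 40%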;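 further: mutant grown at 25 °C; 0% = DMSO wells with yeast and 100% = wells holding no yeast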
SKKanGAS inh: S. pyogenes SKKanGAS growth inhibitors in kanamycin, primary screen, streptokinase expression inhibitor project, SKKanGAS strain, BacTiter-Glo luminescence | 6 h | inhibition, % at 7.5 µM | 300,000 compounds, 1.3% hits;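 active means mean replicate score, as percent of positive control median, at least 50; inconclusive means mean below 50 but one replicate at or above 50; inactive means mean and every replicate below 50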;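 further: strain carries kanamycin resistance gene driven by streptokinase promoter and grows in 40 µg/ml kanamycin; loss of luminescence reflects streptokinase promoter inhibition or plain growth inhibition; 0% = median of DMSO wells and 100% = positive control at its reference dose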
TIM10 inh: growth inhibitors of isogenic TIM10 control yeast, primary screen, counter-screen for tim10-1 yeast inhibitor project, luminescence, uHTS | S. cerevisiae TIM10 strain growth, BacTiter-Glo luminescence, 24 h | inhibition, % at 10 µM | 330,000 compounds, 1.4% hits;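 active means inhibition of 40% or more at the single tested concentration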;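 further: wild-type TIM10 isogenic control strain grown at permissive 25 °C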
tim10-1 confirm: growth inhibitors of tim10-1 mutant yeast, confirmation, single concentration, luminescence, S. cerevisiae | shares compounds with tim10-1 inh | 7,400 compounds, 56% hits | S. cerevisiae tim10-1 ts strain growth, BacTiter-Glo, 24 h | AID 463213, 2010 | inhibition, % at 20 µM;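 active means inhibition of yeast growth at or above a set limit in either of two repeat tests at 20 µM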;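 further: tim10-1 mutant grown at permissive 25 °C to find synthetic lethal compounds; 0% = DMSO yeast wells and 100% = medium wells without yeast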
tim10 confirm: growth inhibitors of wild-type TIM10 yeast, confirmation, counter-screen for tim10-1 synthetic lethality project, single concentration, luminescence, S. cerevisiae | shares compounds with TIM10 inh | S. cerevisiae tim10 strain growth, BacTiter-Glo luminescence, 24 h | inhibition, % at 10 µM | 4,600 compounds, 63% hits | AID 463215, 2010;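 active means inhibition of yeast growth at or above a set limit in either of two replicates at 10 µM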;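 further: this counterscreen used the strain with wild-type TIM10; 0% = yeast with DMSO and 100% = medium wells lacking yeast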
tim23-1 confirm: tim23-1 mutant yeast growth inhibitors, confirmation, luminescence, single concentration. shares compounds with tim23-1 inh. S. cerevisiae tim23-1 growth, BacTiter-Glo luminescence, 24 h. 4,400 compounds, 83% hits. AID 463218, 2010. inhibition, % at 20 µM;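 active means inhibition above about 39% in either of two replicate wells at 20 µM, limit read from the data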;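 further: temperature-sensitive tim23-1 mutant grown at 25 °C; 0% = DMSO wells with yeast and 100% = medium wells without yeast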
An asterisk follows results filed as active; ? = inconclusive; nt = no result shown. Rows were chosen to be rich in hits. Some 4.6% of all compounds tested hit in one or more screens of this group.

SMILES	NALP3 yeast inh	PfHsp90 set2	tim23-1 inh	tim10-1 inh	SKKanGAS inh	TIM10 inh	tim10-1 confirm	tim10 confirm	tim23-1 confirm
COC(=O)c1cc(-c2ccc(C)cc2)n[nH]1	-10	8	1	10	4	8	nt	nt	nt
NC(=N\N=Cc1ccco1)/C(N)=N/N=Cc1ccco1	nt	11	nt	nt	nt	nt	nt	nt	nt
COc1ccc(O)c(C(=O)/C=C/c2cc3ccccc3o2)c1	17	1	39	57*	1	48*	37*	-11	nt
COc1ccc(C(=O)O/N=C(\N)c2ccccc2)cc1	35	-24	80*	71*	-3	57*	68*	56*	79*
O=C(c1cccc(S(=O)(=O)N2CCc3ccccc32)c1)N1CCOCC1	11	nt	0	-11	nt	-3	nt	nt	nt
Cc1ccc(C(=O)/C=C/c2ccc3ncccc3c2)cc1	36	-1	69*	53*	-3	52*	52*	50*	47*
Cc1nn(C(=O)c2ccco2)c(C)c1Sc1ccc(Cl)cc1	-5	13	1	17	-4	-14	nt	nt	nt
CCn1c(/C=C2\C(=O)N(C)c3ccccc32)nc2ccccc2c1=O	14	-17	52*	45*	13	43*	39*	25	52*
COc1ccccc1CNC(=O)CCN=C1NS(=O)(=O)c2ccccc21	9	-10	-9	-20	nt	-6	nt	nt	nt
O=C(CSc1n[nH]c(=O)n1C1CC1)c1c[nH]c2ccccc12	6	nt	19	-4	nt	17	nt	nt	nt
COc1ccccc1C/C(N)=N/OC(=O)c1cccs1	2	-9	77*	64*	4	59*	53*	61*	64*
Cc1ccc(C2CC(c3ccc(Cl)cc3)=NNC2=O)cc1 (stereo unspecified)	18	nt	25	-11	2	1	nt	nt	nt
COc1ccc(-c2nc(N3CCCCCC3)sc2C(=O)c2ccccc2)cc1	24	30	28	28	2	21	nt	nt	nt
CCOC(=O)[C@@H]1[C@H]2COc3cc(OC)ccc3[C@H]2N2C(=O)N(c3ccc(C(F)(F)F)cc3)C(=O)[C@]12C	47	35	84*	77*	nt	75*	84*	73*	86*
CC(SC#N)C(=O)C12CC3CC(CC(C3)C1)C2 (stereo unspecified)	19	-2	66*	53*	1	55*	39*	41*	50*
Cc1ccc(-c2cc(-c3ccc(F)cc3)n[nH]2)c(O)c1	25	-12	61*	41*	38	23	46*	nt	51*
COc1ccccc1C(=O)NCC(=O)N1CC=C(c2ccccc2)CC1	18	20	7	-18	nt	3	nt	nt	nt
COc1cc(Nc2ccccn2)cc(C(=O)Nc2cccc(C(F)(F)F)c2)c1	27	18	51*	49*	-4	29	36*	nt	65*
O=C(Nc1ccccc1N1CCN(c2ccc(F)cc2)CC1)C12CC3CC(CC(C3)C1)C2	-9	-5	3	26	13	23	nt	nt	nt
O=C(c1sc2ccccc2c1Cl)N1CCN(c2ccc(F)cc2)CC1	0	0	8	28	14	32	nt	nt	nt
COc1ccccc1C/C(N)=N/OC(=O)c1cccc([N+](=O)[O-])c1	2	nt	70*	52*	-9	81*	41*	86*	67*
O=c1c2ccccc2oc2ccc(-c3ccc4[nH]ccc4c3)cc12	44	0	62*	42*	18	41*	39*	66*	74*
O=C(Nc1cc(Cl)cc(Cl)c1)C(NCC1CCCO1)c1ccccc1 (stereo unspecified)	10	24	36	45*	-6	23	26	nt	nt
Cc1oc2c(O)c(O)ccc2c(=O)c1-c1cnn(-c2ccccc2)c1	-1	nt	1	27	2	17	nt	nt	nt
CCCCc1ccc(NC(=S)Nc2cccnc2)cc1	11	-3	23	36	1	15	nt	nt	nt
SMILES	NALP3 yeast inh	PfHsp90 set2	tim23-1 inh	tim10-1 inh	SKKanGAS inh	TIM10 inh	tim10-1 confirm	tim10 confirm	tim23-1 confirm
Cc1ccccc1OCC(=O)Nc1nc(-c2ccncc2)cs1	1	-7	26	26	nt	22	nt	nt	nt
CCOC(=O)c1cc(/C(C)=N/OC(=O)c2ccc(C(C)(C)C)cc2)on1	19	15	18	-12	0	-13	nt	nt	nt
COc1ccc(C(=O)/C=C/c2cccs2)c(OC(=O)N2CCOCC2)c1	0	-7	51*	50*	-16	52*	34*	40*	42*
O=C1c2ccccc2C(=O)c2c1oc(C(F)(F)F)c2C(=O)c1ccccc1	4	-85	80*	80*	106*	78*	72*	92*	76*
Cc1ccc(/C(N)=N/OC(=O)C23CC4CC(CC(C4)C2)C3)cc1	4	nt	80*	58*	13	85*	42*	86*	67*
COc1cccc(/C=C/C(=O)c2cccc([N+](=O)[O-])c2)c1OC	-4	-33	61*	43*	8	36	44*	nt	56*
Cc1ccc(N=Cc2c(O)n(C)c(=O)n(C)c2=O)nc1	8	42	25	40*	1	43*	17	33*	nt
NC(=O)CN1CCN(c2nc(-c3ccc(F)cc3)cs2)CC1	8	19	3	18	-2	1	nt	nt	nt
O=C(Nc1cccc(Cl)c1)c1ccc(Cn2cc(Cl)cn2)cc1	50	18	68*	60*	16	73*	47*	17	76*
CC1(C)C(=O)Nc2ccccc2N1C(=O)COc1cc(Cl)ccc1Cl	6	nt	18	15	nt	-3	nt	nt	nt

Bioassay records (PubChem)
